The list is not random: actives were taken first. Their share in the collection is about 2.2%.
A549 viability – Nrf2 qHTS screen for inhibitors: counterscreen for cytotoxicity. hit rate 0.16% among 390,000. Potency, µM (titrated, usually from 46 µM), for the others: top-dose activity change, negative = cytotoxicity, usual class: inhibitors. A549 ARE-Fluc cells, CellTiter-Fluor viability, 18-24 h; note: potency is the fitted concentration of half-maximal effect; % is set by controls: 0 for no effect and ±100 for the full control effect
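Cytotoxicity counterscreen: CellTiter-Fluor fluorescence was measured in A549 ARE_Fluc cells after 18-24 h of compound exposure in a concentration series. The subsequent BugLite luminescent read reports ARE-luciferase activity.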
miR-21 act – qHTS Assay for Modulators of miRNAs and/orActivators of miR-21; Potency, µM (doses to about 38.3 µM), for the others: at the top dose activity change, positive = activation, hits mostly activators; HeLa miR-21 FLuc reporter, luciferase, 48 h; 340,000 tested, under 10 active;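 note: % of control where 0% means no effect; miR-21 action dims this reporter so a rising signal means less miR-21 action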
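HeLa cells stably expressing CMV-driven firefly luciferase with a downstream miR-21 binding sequence, endogenously expressing miR-21, were treated with titrations (up to about 40uM final) for 48 hours at 37 degree Celsius. Luciferase luminescence was read after lysis.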
GALK inhibitor – qHTS Assay for Inhibitors of Human Galactokinase (GALK); P51570; Purified GALK, Kinase-Glo residual ATP luminescence; Potency, µM (doses to about 57.5 µM), for the others: at the highest dose activity change, negative = inhibition, most hits filed as inhibitors; hit rate 0.007% among 270,000; AID 1868, 2009; note: potency is the fitted concentration of half-maximal effect; % is set by controls: 0 for no effect and ±100 for the full control effect
Target sequence (P51570 whole entry, looked up): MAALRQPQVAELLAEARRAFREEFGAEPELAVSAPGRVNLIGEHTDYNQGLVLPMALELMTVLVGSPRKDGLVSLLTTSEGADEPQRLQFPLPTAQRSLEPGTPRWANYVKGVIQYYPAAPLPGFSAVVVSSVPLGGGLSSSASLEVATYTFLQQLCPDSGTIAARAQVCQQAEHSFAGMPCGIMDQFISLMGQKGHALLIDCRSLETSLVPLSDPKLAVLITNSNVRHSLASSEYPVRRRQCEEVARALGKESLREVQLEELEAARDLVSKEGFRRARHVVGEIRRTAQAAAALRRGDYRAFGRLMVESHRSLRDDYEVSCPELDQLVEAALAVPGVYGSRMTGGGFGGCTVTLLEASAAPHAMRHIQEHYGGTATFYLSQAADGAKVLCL
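Kinase-Glo Plus luminescence measured ATP left after a 1 h room-temperature reaction. The reaction used 5 nM GALK, 100 uM galactose and 35 uM ATP at pH 8.0 (20 mM HEPES, 5 mM MgCl2, 60 mM NaCl, 1 mM DTT, 0.01% BSA).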
PI4K2A block – qHTS for small molecular inhibitors of PI4K2A; Phosphatidylinositol 4-kinase type 2-alpha (Homo sapiens), Q9BTU6; purified PI4K2A, ADP-Glo luminescence, 1 h; active compounds read low; activity change, negative = inhibition, % at 76.9 µM; hit rate 0.13% among 420,000; AID 1346378, 2018; in the data active = activity change below about -50%; inconclusive = mostly about -30% to -49%;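 note: -100% = wells without enzyme as full effect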
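PI4K2A activity was measured by ADP-Glo luminescence: enzyme (4 ug/mL stock) and phosphatidylinositol (1.2 mM stock) in Tris pH 7.5/MgCl2/EGTA/Triton X-100 buffer were reacted with ATP (300 microM stock) for one hour at ambient temperature.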
Nrf2 block – Nrf2 qHTS screen for inhibitors; hit rate 2.1% among 360,000; A549 ARE-Fluc reporter, luciferase luminescence, 18-24 h; Potency, µM (highest dose often 46 µM), for the others: at the top dose activity change, negative = inhibition, usual class: inhibitors; note: potency is the fitted concentration of half-maximal effect; % is set by controls: 0 for no effect and ±100 for the full control effect; nearly all actives have a fitted effect of over 60% in size
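In this cell-based qHTS, ARE-driven firefly luciferase in A549 cells reports Nrf2 activity; the luminescent signal after BugLite lysis is the measured value, with a prior CellTiter-Fluor read for cell health.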
Nrf2 ARE act – qHTS of Nrf2 Activators; AREc32 ARE-luciferase reporter (MCF7-derived line), luminescence, 24 h; Potency, µM (doses to about 46.1 µM), without a hit: at the top dose activation, usual class: activators; hit rate 0.31% among 410,000; AID 624171, 2012; note: potency is the fitted concentration of half-maximal effect; % of control where 0% means no effect; nearly all actives have a fitted effect of over 65% in size
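Cells of the AREc32 ARE-luciferase line are plated in OPTI-MEM containing 5% FBS and left overnight at 37 deg C. Compounds are pinned in, incubation continues 24 hr, and firefly luciferase signal is then measured.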
An asterisk follows results filed as active; u = inconclusive; x = not tested or not shown. Unless noted, calls come from the whole dose curve; as a rule, active = well fitted curve in the direction sought with a large enough effect; inconclusive = small, poorly fitted or top-dose-only effect, or another doubt; inactive = no such curve, though single readings can be large; an effect the other way counts as inactive or inconclusive.

SMILES | A549 viability | miR-21 act | GALK inhibitor | PI4K2A block | Nrf2 block | Nrf2 ARE act
CCCCCCn1c(C)nc2c(c1=O)c1nc3ccccc3nc1n2/N=C/c1ccco1 | u | -2% | 1% | -1 | 23µM* | 3%
Cc1ccc(-n2c(SCC(=O)Nc3cccc4ccccc34)nnc2-c2cnccn2)cc1 | x | x | x | 8 | x | x
COc1ccc(/C=C/C(=O)Nc2ccc(C)c(S(=O)(=O)N3CCOCC3)c2)cc1 | -10% | x | x | -2 | 23µM* | 0%
Cc1ccc(C)c(NC(=S)NC(NC(=O)Cc2cccc3ccccc23)C(Cl)(Cl)Cl)c1 (stereo not drawn) | 21µM* | 1% | 3% | -6 | 21µM* | 25%
O=C(CSc1nccc(-c2cccs2)n1)Nc1ccc(F)c(Cl)c1 | -1% | 3% | x | -2 | u | 7.9µM*
O=C(/C=C/Nc1cccc(O)c1)c1ccccc1 | -17% | -6% | 4% | -15 | -18% | 14µM*
O=C(NNC(=O)c1ccccc1[N+](=O)[O-])c1ccc(NS(=O)(=O)c2cccs2)cc1 | 0% | -4% | 7% | 4 | 5% | 0%
N/C(=N\OC(=O)c1cccc([N+](=O)[O-])c1)c1ccccn1 | -10% | -11% | -3% | 2 | u | u
O=S(=O)(c1ccc(NC2CCCc3ccccc32)nc1)N1CCOCC1 (stereo not drawn) | -13% | -3% | 1% | -3 | -26% | 0%
CC(=O)Nc1ccc(S(=O)(=O)N2CCCN(S(=O)(=O)c3ccc4c(c3)OCCO4)CC2)cc1 | -10% | x | x | x | u | x
Cc1ccc(-c2nc3ccccc3[nH]2)cc1NC(=O)c1ccc2c(c1)OCO2 | -12% | 0% | 1% | -3 | -6% | 0%
Cc1ccc(S(=O)(=O)CC(=O)N2CCN(c3cccc(C(F)(F)F)c3)CC2)cc1 | -14% | -1% | 2% | 5 | 23µM* | 0%
O=C(CSc1nnc(-c2cccs2)n1Cc1ccco1)Nc1ccc(OCc2ccccc2)cc1 | x | x | x | 1 | x | x
O=C(NCCN1C(=O)C2C3C=CC(C3)C2C1=O)c1cc(F)cc(F)c1 (stereo not drawn) | x | x | x | 1 | x | x
Cc1ccc(-n2c(SCC(=O)Nc3ccc4c(c3)OCCO4)nnc2-c2cnccn2)cc1 | x | x | x | 2 | x | x
CC(C)CNS(=O)(=O)c1ccc(CCC(=O)N2CCN(c3ccccc3)CC2)cc1 | u | 21% | 0% | 0 | 10µM* | 2%
O=C(Nc1ccc(Cl)c(Cl)c1)Nc1ccc(N2CCCC2)c(S(=O)(=O)Nc2ccccc2Cl)c1 | u | u | -1% | 1 | 13µM* | 0%
COc1ccc(NC(=S)NC(NC(=O)c2cccc3ccccc23)C(Cl)(Cl)Cl)c([N+](=O)[O-])c1 (stereo not drawn) | u | 19% | 3% | -5 | 26µM* | 1%
CC(C)(C)OC(=O)NCc1ccccc1/C=C/S(=O)(=O)NCCc1ccccc1 | x | x | x | -5 | x | x
CCOc1ncccc1C(=O)Nc1ccc(C(=O)Nc2ccc(OC)cc2)cc1 | -15% | x | x | 6 | 8.2µM* | -1%
COc1ccc(C2=Nn3c(nnc3-c3ccccc3OC)SC2)cc1 | -9% | x | x | x | u | x
COc1ccc(OCCN2CCN(C(=O)c3ccc(OC(F)F)c(OC)c3)CC2)cc1 | 1% | 16% | -3% | -5 | u | 1%
Cc1ccc(NC(=O)c2ccccc2NS(=O)(=O)c2ccc(Cl)s2)cc1 | u | u | -4% | -2 | 16µM* | 9%
CN(C)c1ccc(C2CC(c3cccc(NS(C)(=O)=O)c3)=NN2C(=O)c2ccccc2)cc1 (stereo not drawn) | u | 0% | 2% | -4 | 23µM* | 3%
Nc1c(N(CCC2=CCCCC2)C(=O)COc2ccc(F)cc2Cl)c(=O)[nH]c(=O)n1Cc1ccccc1 | u | x | x | 11 | 23µM* | 0%
Cc1ccc(/C=C2/Sc3ccccc3N(CC(=O)NCC3CCCO3)C2=O)cc1 (stereo not drawn) | -7% | -3% | 1% | -16 | 3% | 0%
COc1ccc(NC(=O)Cn2nnc(-c3ccccc3NS(=O)(=O)c3ccccc3)n2)cc1 | -13% | 10% | 0% | 5 | 21µM* | 0%
CC(=O)N1CCOc2ccc(S(=O)(=O)N3CCC(C(=O)Nc4ccc(C)c(C)c4)CC3)cc21 | -18% | 14% | -7% | 0 | 16µM* | 0%
